# In the library only some 10% were active in any assay of this set; here they are far more common.
# L3MBTL1 block: L3MBTL1 (human) inhibition; AlphaScreen L3MBTL1–H3K9me1 peptide binding; 0.66% of 230,000 active; Potency, µM (series often up to 57.1 µM), inactives show top-dose activity, negative = inhibition, actives largely listed as inhibitors; further: on the % scale 0 is the no-effect control and ±100 the full control effect; nearly all actives have a fitted effect of over 60% in size
#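 Displacement of a biotinylated histone H3(1-15) peptide monomethylated at Lys9 (75 nM) from L3MBTL1 (50 nM) was measured by AlphaScreen after a 30 min room-temperature compound incubation; cefsulodin titration served as intraplate control.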
# JMJD2A Tudor: blocks the human JMJD2A Tudor domain | O75164 | AlphaScreen JMJD2A-Tudor / H3K4me3 peptide binding | Potency, µM (titrated, usually from 114 µM), inactives show at the highest dose activity change, negative = inhibition, most hits filed as inhibitors | 4.4% of 390,000 active | AID 504339; further: on the % scale 0 is the no-effect control and ±100 the full control effect; nearly all actives have a fitted effect of over 50% in size
# BAZ2B inh: inhibitors of human BAZ2B bromodomain; Q9UIF8; AlphaScreen BAZ2B-H3K14Ac peptide displacement; Potency, µM (titrated, usually from 114 µM), for the others: top-dose activity change, negative = inhibition, usual class: inhibitors; 4.4% of 360,000 active; AID 504333; further: on the % scale 0 is the no-effect control and ±100 the full control effect; nearly all actives have a fitted effect of over 60% in size
#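 Multi-concentration screen (max 110 uM) measuring displacement of acetylated histone H3 peptide from BAZ2B by AlphaScreen, using 50 nM protein, 50 nM peptide and 10 ug/mL streptavidin donor plus Ni-chelate acceptor beads.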
# GLS inh: glutaminase GLS (human) inhibition; O94925; GLS enzymatic activity, qHTS titration; Potency, µM (top dose mostly 45.5 µM), inactives show top-dose activity change, negative = inhibition, hits mostly inhibitors; 0.21% of 410,000 active; AID 624170; further: on the % scale 0 is the no-effect control and ±100 the full control effect
# Target sequence (O94925 whole entry, looked up): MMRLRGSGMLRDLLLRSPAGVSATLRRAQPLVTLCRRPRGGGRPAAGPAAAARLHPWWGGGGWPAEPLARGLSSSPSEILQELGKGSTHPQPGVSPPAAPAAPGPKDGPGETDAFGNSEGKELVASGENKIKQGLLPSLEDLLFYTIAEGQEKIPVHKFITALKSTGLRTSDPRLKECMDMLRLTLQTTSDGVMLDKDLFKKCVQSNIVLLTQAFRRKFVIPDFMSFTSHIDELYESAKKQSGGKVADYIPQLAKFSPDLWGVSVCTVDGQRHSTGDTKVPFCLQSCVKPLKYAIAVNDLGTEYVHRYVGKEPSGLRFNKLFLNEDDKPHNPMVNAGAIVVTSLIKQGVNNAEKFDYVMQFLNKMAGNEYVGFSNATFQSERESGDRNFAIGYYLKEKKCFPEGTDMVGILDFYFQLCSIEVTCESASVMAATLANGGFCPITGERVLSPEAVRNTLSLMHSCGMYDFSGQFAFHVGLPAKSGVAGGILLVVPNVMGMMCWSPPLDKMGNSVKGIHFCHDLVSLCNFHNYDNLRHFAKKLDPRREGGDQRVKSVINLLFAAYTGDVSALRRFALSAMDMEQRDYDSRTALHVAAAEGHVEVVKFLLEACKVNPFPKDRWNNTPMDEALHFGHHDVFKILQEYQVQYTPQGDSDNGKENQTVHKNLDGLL
#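 hKGA in 45 mM KH2PO4 pH 8.2, 0.02% Tween-20 with pin-transferred compounds; 1 mM L-glutamine (stock) plus glutamate oxidase/HRP/Amplex Red coupling added. Fluorescence read initially and after 30 min at RT.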
# G9a inh: blocks human histone lysine methyltransferase G9a; Q96KQ7; G9a H3K9 monomethylation, AlphaScreen, 2 h; Potency, µM (doses to about 102 µM), for the others: at the top dose activity, negative = inhibition, hits mostly inhibitors; 8.8% of 350,000 active; further: on the % scale 0 is the no-effect control and ±100 the full control effect; nearly all actives have a fitted effect of over 75% in size
#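 AlphaScreen read-out: biotin-H3K9 peptide (500 nM) methylation by 20 nM enzyme with 20 uM SAM, 2 h at room temperature after 15 min compound preincubation; anti-monomethyl H3K9 antibody plus donor/acceptor beads, 10 min dark.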
# HP1b binding inh: blocks HP1-beta chromodomain binding to methylated histone tails; 0.56% of 390,000 active; AlphaScreen HP1-beta / biotin-H3K9me3 peptide binding; P83916; AID 540317; Potency, µM (series often up to 114 µM), without a hit: at the top dose activity change, negative = inhibition, hits mostly inhibitors; further: nearly all actives have a fitted effect of over 70% in size
#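 HP1-beta protein (50 nM final) preincubated 30 min at room temperature with biotinylated H3(1-18)K9me3 peptide (50 nM) in PBS pH 7.4, 0.01% Tween-20, then compound added for 30 min. AlphaScreen streptavidin donor/nickel chelate acceptor beads (10 ug/mL final), 30 min dark, luminescence read.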
# * hit, by the source's call; ? = inconclusive; . = not tested or not shown; [ ] = remark or other dose. The call rests on the fitted dose curve; in most records, active means well fitted curve in the direction sought with a large enough effect; inconclusive means small, poorly fitted or top-dose-only effect, or another doubt; inactive means no such curve, though single readings can be large; an effect the other way counts as inactive or inconclusive. Potency means the concentration at half of the fitted maximal effect.
SMILES,L3MBTL1 block,JMJD2A Tudor,BAZ2B inh,GLS inh,G9a inh,HP1b binding inh
CCCCn1c(=N)n(CCCOc2ccc(F)cc2)c2ccccc21,.,-9%,-35%,4%,-30%[59 µM],9%
O=C(O)C(O)C(O)C(O)C(O)C(=O)O (stereo not given),.,.,.,-6%,-2%[2.33 µM],.
CCOC(=O)c1cc(S(=O)(=O)Nc2ccccc2OCC)[nH]n1,.,50µM*,50µM*,-3%,8.9µM*,-1%[57 µM]
Cc1ccc(-c2[nH]c3cc(C(=O)NCCCn4ccnc4)ccc3c(=O)c2O)cc1,.,-35%,56µM*,19%,19%[59 µM],37%
CCC(C)NC(=O)c1c(N)n(/N=C/c2cccnc2)c2nc3ccccc3nc12 (stereo not given),2%,9%,11%,-3%,56%,50%
CCOC(=O)C1=C(C)N=c2sc(=C(C)C)c(=O)n2C1c1ccc(N(C)C)cc1 (stereo not given),.,89µM*,.,16%,.,-9%
CN(C)c1ccc(/C=C/c2ccc3c4ccccc4ccc3[n+]2-c2ccccc2)cc1,?,8.9µM*,7.9µM*,-22%,16µM*,11µM*
COc1ccc(N2CCN(S(=O)(=O)CCNC(=O)COc3ccccc3F)CC2)cc1,.,-18%,-6%,9%,?,9%[57 µM]
C=CCn1c(CNC(=O)c2ccco2)nnc1SCC(=O)N1c2ccccc2Sc2ccccc21,.,-23%,79µM*,-1%,?,-5%
O=C(CSc1nc2c(c(=O)[nH]1)CCCC2)Nc1ccc(Br)cc1,.,-21%,-12%,2%,-32%[59 µM],2%
CCC(=O)N1c2nc(C(C)C)nn2C2(CCCCC2)[C@@H]2CCCC[C@@H]21,.,-14%,-3%,-9%,1%[59 µM],38%
Oc1ccccc1/C=N/NC1=NCCCCC1,4%,-13%,10%,26%,.,44%
Cc1ccc(NC(=O)c2cc(C)on2)cc1,18%,3%,-1%,8%,?,15%
CCc1ccc(S(=O)(=O)/N=C2\C=C(NS(=O)(=O)c3ccccc3)C(=O)c3ccccc32)cc1,.,22µM*,8.9µM*,-2%,13µM*,14µM*
Fc1cccc(C[n+]2csc3ccccc32)c1,-12%,79µM*,?,28%,11µM*,18%
CC(=O)Nc1nc(C)c(-c2csc(Nc3cccc([N+](=O)[O-])c3)n2)s1,.,-8%,-2%,2%,20%[59 µM],35%
Cc1nc(-c2ccc(F)cc2)sc1CCNC(=O)c1cccs1,.,-23%,-34%,-7%,18%[59 µM],5%[57 µM]
CCCS(=O)(=O)N1CCCC(C(=O)NCCOC)C1 (stereo not given),.,-24%,2%,0%,-25%[59 µM],22%
COc1ccc(/C=N/n2c(-c3ccc(C)cc3)n[nH]c2=S)cc1OC,1%,7.9µM*,-6%,5%,0.4µM*,28%
CCOC(=O)C1=C(N)Oc2cc(O)ccc2C1c1cccc([N+](=O)[O-])c1 (stereo not given),-15%,?,40µM*,-2%,.,-17%
CCCCN(CC)CCCNC(=O)c1cc2c(=O)[nH]c3ccccc3c2n1C,.,-25%,.,-2%,1%[59 µM],11%
CCCS(=O)(=O)N1CCN(c2ccccn2)CC1,.,-18%,-7%,2%,12%,13%
O=C1OC2(c3ccccc31)c1ccccc1-c1ccccc12,.,-5%,.,-16%,.,29%
COc1cccc(N2CCN(Cc3nc(N)nc(Nc4ccccc4OC)n3)CC2)c1,-13%,-27%[57.1 µM],50µM*,26%,-5%[59 µM],18%
Cc1cc(OCCN2CC(C)OC(C)C2)ccc1[N+](=O)[O-] (stereo not given),3%,2.8µM*,?,-6%,13µM*,?
Cc1cc(-n2c(SCC(=O)NCc3ccccc3)nc3ccsc3c2=O)ccc1Cl,.,-12%,1%,2%,3%[59 µM],18%
